From PubChem BioAssay AID1918990 (ICCB-Longwood Screening Facility, Harvard Medical School, 2023)
Among all 29,000 compounds or so, about 85 (0.3%) were called active. Only a selection was taken, and actives are over-represented in it overall. Unmarked numbers belong to inactive results.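 How the source made its calls: active means replicate mean overnight rise in green fluorescent reporter signal, 3 or more SD over negative controls; inactive means the rest.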 Square brackets hold non-standard residues; d marks the D form. Side chains are listed from the residue outwards. Peptide text beside a SMILES is read from it. * marks the point of attachment. X1 = CCC(C)C(N)C1=NC(C(=O)*)CS1; Orn = NCCC[CH](N)C(=O)O

Experiment: fixK promoter GFP reporter activation – B. multivorans, primary screen (AID 1918990)
Conditions: 18 h, stronger effect = higher value

Row | Compound | z-score
1 | CCCC(=O)Nc1cc2nn(-c3ccccc3)nc2cc1C | -0.72
2 | CCOC(=O)c1ccc(NC(=O)CC2C(=O)N(c3cccc(OC)c3)C(=O)N2C2CCCCC2)cc1 (stereo not drawn) | -0.28
3 | CCc1ccc(CN(Cc2ccco2)C(=O)c2ccccc2Cl)cc1 | 1.11
4 | Cn1c(=O)c2sccc2n2c(CCC(=O)NCc3ccccc3Cl)nnc12 | -0.54
5 | Cc1ccc(Cl)cc1NC(=O)CCS(=O)(=O)c1ccc(Br)s1 | -1.34
6 | COc1cc(OC)c(N(C)C(=O)c2cc3c(=O)oc4ccccc4c3s2)cc1Cl | -1.12
7 | COCCN(CC=Cc1ccccc1)Cc1ccc2nonc2c1 | 0.18
8 | CCC(C)C(N)C1=NC(C(=O)NC(CC(C)C)C(=O)NC(CCC(=O)O)C(=O)NC(C(=O)NCCCCC2NC(=O)C(CC(N)=O)NC(=O)C(CC(=O)O)NC(=O)C(Cc3cnc[nH]3)NC(=O)C(Cc3ccccc3)NC(=O)C(C(C)CC)NC(=O)C(CCCN)NC2=O)C(C)CC)CS1 (stereo not drawn) (cyclo(DNK([Ile-Glu-Leu-X1])[Orn]IFH); configuration not given here) | -0.77
9 | COc1ccc(CNC(=O)Cn2nnc(-c3ccc(S(C)(=O)=O)cc3)n2)cc1 | 0.3
10 | COc1ccc(NC(=O)CNC(=O)Cn2ccc3ccccc3c2=O)c(OC)c1 | -2.14
11 | CCN(C(=O)Cn1cnc2sc(C)c(S(=O)(=O)N3CCN(c4ncccn4)CC3)c2c1=O)c1ccccc1F | -2.69
12 | Cc1ccc(NC(=O)C(Cc2ccccc2)NS(=O)(=O)c2ccc3c(c2)oc(=O)n3C)cc1C (stereo not drawn) | 0.54
13 | Cc1nc2c(-c3ccccc3)c(C)nn2c(C)c1CCC(=O)NCCc1ccccc1 | -0.95
14 | Cc1c[nH]c(CNC(=O)COCc2nc3ccc(F)cc3[nH]2)c(C)c1=O | -1.57
15 | COc1ccccc1CNC(=O)Cn1nccc1C1CCCNC1 (stereo not drawn) | 0
16 | O=C(CSc1nc(-c2cccc(F)c2)[nH]c1-c1ccccc1)Nc1ccc2c(c1)OCO2 | -0.24
17 | COc1ccccc1CNC(=O)CCn1c(=O)c2ccccc2n(CC(=O)Nc2cccc(Cl)c2)c1=O | 0.27
18 | COc1ccc(OCCCn2c(C3CC(=O)N(c4ccc(F)cc4)C3)nc3ccccc32)cc1 (stereo not drawn) | 0.64
19 | O=C(c1n[nH]c2ccccc12)N1CCc2nc(-c3cccc(F)c3)[nH]c2C1 | -1.33
20 | COc1c(Cl)cc(C(=O)N(Cc2ccccc2F)C2CCS(=O)(=O)C2)cc1Cl (stereo not drawn) | -0.89
21 | COc1cccc(Cn2c(SCc3ccc(C(=O)N4CCCCC4)cc3)nc3ccncc32)c1 | -4.02

Row | Compound | z-score
22 | CCn1c(=O)c(=O)n(CC)c2cc(N3CCCCC3)c(NC(=O)c3cccc(F)c3)cc21 | 0.36
23 | CC(=O)c1ccc(N2CCN(c3nc4c(S(=O)(=O)c5ccccc5)nnn4c4ccc(Cl)cc34)CC2)cc1 | 0.23
24 | CC(NC(=O)CCN1CCN(C)CC1)c1cnn(-c2ccccc2)c1 (stereo not drawn) | 0.09
25 | Cc1cc(C)cc(NS(=O)(=O)c2ccc3[nH]cc(C(=O)N4CCCCC4)c(=O)c3c2)c1 | -1.09
26 | CC(NC(=O)N1CCCN(C(=O)C(F)(F)F)CC1)c1ccc(Cl)cc1 (stereo not drawn) | 0.97
27 | COc1ncccc1NC(=O)NCc1nncn1C1CCCCC1 | 0.26
28 | CCNC(=O)Cn1nc(C)n2c(cc3c(OC)cccc32)c1=O | -1.37
29 | CN(CC(=O)Nc1cccc(C(F)(F)F)c1)S(=O)(=O)c1cccs1 | -1.64
30 | CC(C)Sc1nnc(NC(=O)c2ccccc2-n2cnnc2)s1 | -0.42
31 | COc1ccc(N(C)C(=O)C2CCN(S(=O)(=O)c3cc(Br)cc4c3N(C(C)=O)CC4)CC2)cc1 | -1.87
32 | COc1cc(NS(=O)(=O)c2cccs2)cc(OC)c1 | -1.05
33 | CCc1ccccc1N1CC(c2nc3ccccc3n2CCCCOc2ccccc2)CC1=O (stereo not drawn) | 5.94 (active)
34 | CCCCNC(=O)c1ccc2c(c1)NC(=O)C(C(C)C)N2 (stereo not drawn) | 0.08
35 | CC(Cn1cccn1)NC1CCN(C(=O)c2cccnc2)CC1 (stereo not drawn) | -2
36 | Cn1ccnc1C(O)c1cc2n(n1)CCN(Cc1cccc(Cl)c1)C2 (stereo not drawn) | 0.34
37 | Cc1nc(C2CCN(S(=O)(=O)CCC3CCS(=O)(=O)C3)CC2)no1 (stereo not drawn) | 0.66
38 | Cc1cc(C(=O)NCCCc2nnc3ccccn23)nc(C)n1 | -0.17
39 | COc1cc(OC)c(NC(=O)c2c3c(nn2C)-c2ccccc2SC3)cc1Cl | 1.42
40 | Cc1nn(-c2nc(-c3ccccc3)cc(C(F)(F)F)n2)c(C)c1Cl | -0.93
41 | CCCc1cc(CNC(=O)c2ccc3c(c2)OCC(=O)N3)on1 | 0.27
42 | COCCNC(=O)c1cc(-c2cccc(Cl)c2)on1 | 1.09

Row | Compound | z-score
43 | CCCNC(=O)CCn1nc(-c2ccccc2)c2ccccc2c1=O | -2.63
44 | Cc1nc2nc(SCC(=O)N(Cc3ccccc3)C(C)C)nn2c(C)c1Cc1ccccc1Cl | -2.35
45 | Cn1nnnc1SCCNCc1ccc(Cl)c(Cl)c1 | -2.02
46 | COc1cccc(OCc2cc(C(=O)N(C)Cc3nncn3C)n[nH]2)c1 | -1.49
47 | O=C(NC1CCCCC1)c1ccc2c(c1)N(Cc1ccc(Cl)cc1)C(=O)c1ccccc1S2=O (stereo not drawn) | 0.06
48 | Cc1ccc(S(=O)(=O)N2CCCC(C(=O)CCc3ccccc3)C2)s1 (stereo not drawn) | -1.15
49 | COCCCCCC(=O)N1CC(O)C(Cc2cnccn2)C1 (stereo not drawn) | 0
50 | COc1cccc(OCCn2c(-c3ccc(Br)cc3)nc3ccccc3c2=O)c1 | -1.26
51 | Cc1cccc(C)c1OCC(=O)NC(Cc1c[nH]c2ccccc12)C(=O)O (stereo not drawn) | 0.01
52 | Cc1nc(N)ncc1C(=O)N(C)Cc1cn[nH]c1-c1ccccc1 | -0.18
53 | O=C(CCc1cccc(Cl)c1)NC1COCC1Cc1ccncc1 (stereo not drawn) | -0.84
54 | C#CC(C)(CC)NC(=O)Cn1nnc(-c2ccc(OCc3c(F)cccc3Cl)cc2)n1 (stereo not drawn) | 0.9
55 | CC1CCC2(CC1)N=C(c1ccccc1)C(=O)N2CC(=O)Nc1ccc(F)c(Cl)c1 (stereo not drawn) | -1.75
56 | CCCS(=O)(=O)c1c(Nc2ccccc2C)sc(C(=O)c2ccccc2)c1N | 0.44
57 | CCCSc1ncc(Cl)c(C(=O)Nc2c(C(=O)Nc3ccccc3)oc3ccccc23)n1 | -0.41
58 | COc1cccc(CNC(=O)C2CCC(CNS(=O)(=O)c3cccs3)CC2)c1 (stereo not drawn) | -0.11
59 | COc1ccc(OC)c(-c2nc(CN3CCNC(=O)CC3)c(C)o2)c1 | -1.03
60 | COc1cccc(CNC(=O)c2cc(=O)[nH]c3ccc(S(=O)(=O)N4CCCCC4)cc23)c1 | -0.5
61 | Cc1ccn2c(Nc3ccc4c(c3)OCCO4)c(-c3ccc(C)s3)nc2c1 | 0.86
62 | CC(C)S(=O)(=O)c1oc(-c2ccc(F)cc2)nc1S(=O)(=O)c1ccc(F)cc1 | -3.54
63 | COc1ccccc1CNC(=O)CCCn1c(=O)c2ccccc2n(CC(=O)Nc2ccc(C)cc2Cl)c1=O | -1.06

Row | Compound | z-score
64 | CCOC(=O)c1ccc(-c2ccc(/C=C(\C#N)C(=O)Nc3ccc(OCC)cc3)o2)cc1 | 0.84
65 | Cn1c(C2CCN(C(=O)CSc3nnc(N)s3)CC2)nc2ccccc21 | 0.47
66 | Cc1ccc2oc3c(c(=O)c2c1)C(c1ccc(O)cc1)N(Cc1ccc2c(c1)OCO2)C3=O (stereo not drawn) | -1.07
67 | C=CCCC(=O)N1CCC[C@]2(C1)CN(C(=O)c1ccccc1CC)CCC2O (stereo partly drawn) | -0.53
68 | CC(C)(C)NC(=O)CSc1nc(-c2ccc(F)cc2)cc(C(F)(F)F)n1 | -1.55
69 | COC(=O)c1ccc(NC(=O)c2cccc3c2C(=O)N(C2CCCCC2)C3)cc1 | -0.11
70 | COc1cc2c(=O)c(S(=O)(=O)c3ccc(C(C)C)cc3)cn(Cc3ccccc3C)c2cc1OC | 0.3
71 | CCOc1ccc(S(=O)(=O)N(CC(=O)NCCSCc2ccc(C)cc2)c2ccccc2)cc1 | -1.04
72 | CCn1c(=O)c(=O)n(CC)c2cc(N3CCCCC3)c(NC(=O)c3ccc(Cl)cc3)cc21 | 15.3 (active)
73 | Cc1c(C(=O)N2CCC3(CC2)OCCCC3O)n(C)c2ccccc12 (stereo not drawn) | -0.28
74 | COc1ccc(C(=O)Nc2onc3c2CCCC3)cc1 | -2.06
75 | COCCN(CCOC)C(=O)c1ccc(-c2ncccc2Cl)cc1 | 0.44
76 | COc1cccc(-c2nc(CS(=O)(=O)CC(=O)NCCc3ccc(OC)c(OC)c3)c(C)o2)c1 | -0.64
77 | CCOC(=O)c1ccc(N2C(=O)c3n[nH]c(C)c3C2c2ccc(O)c(OC)c2)cc1 (stereo not drawn) | -1.68
78 | Cc1ccc(N2CC(C(=O)Nc3ccc(N(C)C)cc3)CC2=O)cc1Cl (stereo not drawn) | 0.09
79 | CN(CCNC(=O)CN1CCCC(c2ccccc2)C1)S(C)(=O)=O (stereo not drawn) | 0.17
80 | CCC1CCCCN1S(=O)(=O)c1ccc(NC(=O)c2cc(=O)c3ccccc3o2)cc1 (stereo not drawn) | -1.59
81 | CCOc1ccc2nc(N3CCC(C(=O)Nc4cc(C)ccc4C)CC3)sc2c1 | -0.96
82 | Cc1cccc2nc(-c3ccc(Cl)s3)c(Nc3ccc4c(c3)OCCO4)n12 | 0.38
83 | CC(=O)N1CCN(Cc2cc(Cl)cc(Cl)c2)C2CS(=O)(=O)CC21 (stereo not drawn) | 1.37
